Experimental data: PubChem BioAssay (NCI)
The panel holds about 83,000 compounds, 20% with a hit somewhere; the sample as a whole holds those more often.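 Plates (96-well) were seeded with cells, treated with compound at one concentration, and incubated for 48 hours before percent growth was determined.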 Unmarked numbers belong to inactive results. Activity calls are given as the source filed them. How the source made its calls: active means growth percent below 10; inactive means the rest.

Experiments:
Test in all cases: NCI-60 one-dose screen, 48 h (100 = growth as untreated, 0 = no growth, -100 = all killed)
Details in all cases: 10 µM
T-47D breast = test system: T-47D breast
BT-549 breast = test system: BT-549 breast
MDA-MB-435 melanoma = test system: MDA-MB-435 melanoma
SW-620 colon = test system: SW-620 colon
MCF7 breast = test system: MCF7 breast
HCC-2998 colon = test system: HCC-2998 colon
KM12 colon = test system: KM12 colon
HCT-116 colon = test system: HCT-116 colon

SMILES | growth (T-47D breast) | growth (BT-549 breast) | growth (MDA-MB-435 melanoma) | growth (SW-620 colon) | growth (MCF7 breast) | growth (HCC-2998 colon) | growth (KM12 colon) | growth (HCT-116 colon)
O=C1/C=C/[C@@H](O)[C@@H]2C[C@@H](O)C[C@H]2/C=C/CCC[C@H](CCc2ccc(NC(=S)Nc3ccc4c(c3)C(=O)OC43c4ccc(O)cc4Oc4cc(O)ccc43)cc2)O1 | 21.2% | 21.3% | 18.8% | 3.26% (active) | -5.59% (active) | -7.57% (active) |  | 
CC[C@@H](C(=O)[C@@H](C)[C@@H](O)[C@H](C)[C@@H]1O[C@@H]([C@@H](CC)C(=O)N(CC)CC)CC[C@@H]1C)C1O[C@]2(C=CC(=O)[C@]3(CC[C@@](C)([C@H]4CC[C@](O)(CC)[C@H](C)O4)O3)O2)[C@H](C)C[C@@H]1C (stereo partly specified) | 16.2% | 43.8% | 30.2% | 25.3% | 5.81% (active) | 29% | 40.9% | 
Cc1ccc(Cl)cc1NC(=O)CCl | 77.6% | 57.2% | 83.1% | 73.7% | 67.8% | 114% |  | 
COc1ccc(-c2csc(NC(=O)c3ccc(Cc4n[nH]c(=O)c5cccnc45)cc3)n2)cc1 | 68.8% | -17.8% (active) | 98.8% | 95.2% | 77.4% | 90.1% | 98.5% | 
O=C1c2c(c3c4ccccc4n(CCCCCCN4CCOCC4)c3c3[nH]c4ccccc4c23)C(=O)N1O | 79.9% | 91.9% | 56.4% | 4.79% (active) | 6.49% (active) | 87.8% | 78% | 
CCOC(=O)c1cocc1C(=O)O | 104% | 108% | 106% | 103% | 101% | 103% | 104% | 
O=C1/C=C/[C@@H](O)[C@@H]2C[C@@H](O)C[C@H]2/C=C/CCC[C@H](CCc2ccc(C(F)(F)F)cc2)O1 | -32.2% (active) | 4.5% (active) | 7.3% (active) | -1.3% (active) | -17.5% (active) | -11.5% (active) | -6.74% (active) | 
O=c1oc2c(cc1-c1ccc(F)cc1)C(O)Oc1ccccc1-2 (stereo unspecified) | 87.4% | 87.6% | 3.53% (active) | 45.4% | 55.2% | 48.6% | 45.3% | 
COc1cc(Cc2cc(-c3ccccc3)n[nH]c2=O)cc(OC)c1OC | 40.5% | 54.1% | 11% | 33% | 34.9% | 79.1% | 48.8% | 
C=C(C)[C@@H]1CC[C@]2(COCCC#N)CC[C@]3(C)[C@H](CC[C@@H]4[C@@]5(C)Cc6c([nH]c7ccccc67)C(C)(C)[C@@H]5CC[C@]43C)[C@@H]12 | 81.8% | 95.3% | 95.8% | 92.6% | 81.1% | 104% | 95.8% | 
CS(=O)(=O)c1nccc(-c2c(-c3ccc(OCCc4ccccc4)cc3)nc3sccn23)n1 | 91.3% | 110% | 96% | 93.7% | 66.1% | 106% |  | 
CCOC(=O)c1cc(C(=O)c2ccc(OC)c(OC)c2)n2c1ccc1ccc3cccnc3c12 | 47.5% | 33% | -25.6% (active) | 12.8% | 21.8% | 65.7% | 28.8% | 
CCOC(=O)c1cc(C(=O)c2cc(OC)c(OC)c(OC)c2)n2ncc3ccccc3c12 | 77.1% | 70.5% | 7.14% (active) | 35.8% | 30.4% | 93.2% | 39.6% | 
COc1ccc2c(c1)OC(N)=C(C#N)C2c1cc(OC)c(OC)c(OC)c1 (stereo unspecified) | 16.7% | 5.64% (active) | -16.7% (active) | 17.1% | 13.3% | 15% | -10.3% (active) | 
C(=N\Nc1ncnc2sc3c(c12)CCNC3)/c1cccc2ccccc12 | 103% | 92.5% | 97.7% | 2.91% (active) | 37.8% | 92.6% | 82.4% | 
COc1ccc(-c2nn(-c3cccc(Cl)c3)cc2-c2cc(-c3cccs3)[nH]c(=S)n2)cc1 | 41.6% | 46.7% | 33.5% | 61.4% | 34.1% | 37.4% | 27.5% | 
COc1cc2c(Nc3ccc(S(N)(=O)=O)cc3)ncnc2c(OC)c1OC | 97% | 126% | 105% | 95.7% | 96.6% | 98.4% | 99.2% | 
Cc1ccc(-n2c(C)nn3c(=O)c4c5c(sc4nc23)CN(C)CC5)cc1 | 81.3% | 97.6% | 102% | 104% | 92.3% | 97.2% | 96% | 
CC(=O)[C@@]12O[C@](C)(c3ccccc3)O[C@@H]1CC1C3CCC4=CC(=O)CC[C@]4(C)C3CC[C@@]12C (stereo partly specified) | 74.3% | 79.7% | 77.8% | 83.3% | 59% | 79.3% | 70.8% | 
COc1cc(-c2nn(-c3ccc(NC(=O)NCCCNC(=O)c4ccccc4)cc3)cc2-c2ccncc2)ccc1Cl | 67.5% | 22.8% | 2.49% (active) | 33.3% | 12.8% | 32% | 20% | 
COC1=CC(=O)OC(c2ccc(OC)cc2)C1 (stereo unspecified) | 101% | 105% | 114% | 102% | 99.8% |  | 102% | 108%
COc1cc(NC(=O)C2=C(N3CCOCC3)/C(=C/c3ccc(Cl)cc3)CC2)cc(OC)c1OC | 71.1% | 103% | 75.3% | 100% | 73.3% |  | 97.3% | 65.7%
Clc1ccc(/C=C2\CCCC3C2=Nc2ccccc2NC3c2ccc(Cl)cc2)cc1 (stereo unspecified) | 104% | 83% | 11.9% | 41.5% | 35.8% |  | 17.3% | -87% (active)
O=C1/C(=C/c2cccc(F)c2)Cc2ccccc21 | 103% | 106% | 97.9% | 102% | 25.1% | 97.1% | 98.7% | 
COC(=O)c1cc2oc(/C=C3/SC(=S)N(N)C3=O)cc2n1Cc1ccccc1 | 75.6% | 36.5% | 19.2% | -43.3% (active) | 21% | 80.2% | 58.9% | 
O=C(CCCCCCC(=O)Nc1ccccc1)NO | -12.6% (active) | 53.9% | -22% (active) | -25.7% (active) | 9.87% (active) | 0.434% (active) | 14.4% | 
CCCCC(CC)CN=C(N)NC(N)=NCCCCCCN=C(N)NC(N)=NCC(CC)CCCC (stereo unspecified) | -54.3% (active) | -85.2% (active) | -94% (active) | -78% (active) | -75.7% (active) | -88.8% (active) | -94.4% (active) | 
